Data reported in PubChem BioAssay (NCATS).
Inconclusive results are not listed. Entries that show only a call come without a potency. Active and inactive are the calls of the source. The call rests on the fitted dose curve; in most records, active means well fitted curve in the direction sought with a large enough effect; inconclusive means small, poorly fitted or top-dose-only effect, or another doubt; inactive means no such curve, though single readings can be large; an effect the other way counts as inactive or inconclusive.

How the values were obtained:
[1] = biological target: Glutaminase kidney isoform, mitochondrial (Homo sapiens) (UniProt O94925); assay: qHTS for Inhibitors of Glutaminase (GLS): LOPAC Validation (AID 624146);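 further: glutamate product detected by oxidase and peroxidase coupled Amplex red fluorescence gain; series mostly up to about 46 µM; nearly all actives have a fitted effect of over 60% in size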
Sequence of Glutaminase kidney isoform, mitochondrial (Homo sapiens) (O94925 whole entry, looked up, canonical isoform): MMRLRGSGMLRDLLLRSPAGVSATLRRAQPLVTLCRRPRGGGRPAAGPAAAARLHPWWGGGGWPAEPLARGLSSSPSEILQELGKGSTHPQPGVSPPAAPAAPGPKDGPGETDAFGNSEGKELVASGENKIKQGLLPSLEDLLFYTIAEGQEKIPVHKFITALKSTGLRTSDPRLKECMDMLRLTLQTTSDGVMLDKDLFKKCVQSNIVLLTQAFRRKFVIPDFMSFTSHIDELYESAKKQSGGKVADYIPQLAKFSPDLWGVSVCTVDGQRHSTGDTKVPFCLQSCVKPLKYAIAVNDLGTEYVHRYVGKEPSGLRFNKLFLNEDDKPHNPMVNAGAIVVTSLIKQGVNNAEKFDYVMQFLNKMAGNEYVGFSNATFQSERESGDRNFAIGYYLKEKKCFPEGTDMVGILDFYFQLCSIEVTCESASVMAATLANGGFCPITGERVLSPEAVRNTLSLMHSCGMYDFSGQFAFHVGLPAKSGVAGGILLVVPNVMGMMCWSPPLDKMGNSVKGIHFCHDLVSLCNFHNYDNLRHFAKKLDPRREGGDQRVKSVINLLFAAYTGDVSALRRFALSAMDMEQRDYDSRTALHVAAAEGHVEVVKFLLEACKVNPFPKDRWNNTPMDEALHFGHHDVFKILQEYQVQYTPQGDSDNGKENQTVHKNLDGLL
Outline: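 hKGA in 45 mM KH2PO4 (pH 8.2), 0.02% Tween-20 with compound, then 1mM L-Glutamine (stock as added) plus glutamate oxidase/HRP/Amplex red coupling mix. Fluorescence read initially and after 30 min at RT; signal change reflects glutamate formation.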

[2] = qHTS of Trypanosoma Brucei Inhibitors: LOPAC Validation (AID 624147)
Outline: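 Luminescent Kinase-Glo Plus end-point after 45 min room-temperature reaction of T. brucei pyruvate kinase started with 130 uM ADP (final). Buffer TEA 50 mM pH 7.2 with KCl, MgCl2, BSA, Tween-20; titration-based qHTS with fitted concentration-effect curves.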

SMILES: OC[C@H]1O[C@@H](n2cnc3c(Nc4ccccc4)ncnc32)[C@H](O)[C@@H]1O
- Potency [1]: inactive
- Potency [2]: inactive

SMILES: C[N+]1(C)CCC(OC(=O)C(c2ccccc2)c2ccccc2)CC1
- Potency [1]: inactive
- Potency [2]: inactive

SMILES: CCc1c(C(=O)NCCc2ccc(N3CCCCC3)cc2)[nH]c2ccc(Cl)cc12
- Potency [1]: inactive
- Potency [2]: inactive

SMILES: O=C1NC(=O)/C(=C/c2ccc3nccnc3c2)S1
- Potency [1]: inactive
- Potency [2]: inactive

SMILES: CNC(=O)[C@H]1O[C@@H](n2cnc3c(NCc4cccc(I)c4)ncnc32)[C@H](O)[C@@H]1O
- Potency [1]: inactive
- Potency [2]: inactive

SMILES: Nc1ncnc2c1ncn2[C@@H]1O[C@H](COP(=O)(O)CP(=O)(O)OP(=O)(O)O)[C@@H](O)[C@H]1O
- Potency [1]: inactive
- Potency [2]: inactive
